Compounds without any hit were thinned out: in the full panel of roughly 83,000, 20% have a hit.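 Activity criterion: percent growth below 10, measured after cells in 96-well plates were exposed to a single compound concentration for 48 hours.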 Values without a mark were called inactive. Activity calls are given as the source filed them.

Test systems include NCI-H23 lung; NCI-H226 lung; NCI-H322M lung; HOP-62 NSCLC; NCI-H460 lung; HOP-92 NSCLC; NCI-H522 lung; A549/ATCC NSCLC; 786-0 renal; COLO 205 colon.
Assay in all cases: NCI-60 one-dose screen, 48 h (100 = growth as untreated, 0 = no growth, -100 = all killed)
Holding throughout (conditions): 10 µM unless noted

For the compound `CN1CCN(c2ccc(C(=O)Nc3n[nH]c4ccc(Cc5cc(F)cc(F)c5)cc34)c(NC3CCOCC3)c2)CC1`, the growth in the experiment with NCI-H23 lung is 11%; in the experiment with NCI-H226 lung, -5.76% (active); with NCI-H322M lung, 33.8%; in the experiment on HOP-62 NSCLC, -34.8% (active); with NCI-H460 lung, -80.3% (active); in the experiment on HOP-92 NSCLC, -68.6% (active). The growth with NCI-H522 lung is -70.6% (active); with A549/ATCC NSCLC it was -51.7% (active); in the experiment on 786-0 renal, -95.1% (active); with COLO 205 colon, -73.6% (active).

As to `COc1ccc(F)c(F)c1C(=O)c1cnc(NC2CCN(S(C)(=O)=O)CC2)nc1N`, the growth with NCI-H23 lung was -36.5% (active); in the experiment on NCI-H226 lung, 3.23% (active); in the experiment with NCI-H322M lung, 2.76% (active); in the experiment on HOP-62 NSCLC it was -24.7% (active); in the experiment with NCI-H460 lung, 3.3% (active); in the experiment with HOP-92 NSCLC it was -8.59% (active). For the same compound, the growth was -29.5% (active) in the experiment with NCI-H522 lung, 3.28% (active) in the experiment with A549/ATCC NSCLC, 14.4% in the experiment with 786-0 renal and -79.7% (active) in the experiment with COLO 205 colon.

Regarding `NC(=O)c1n[nH]n2c1nc(=O)c1c3c(sc12)CCCC3`, the growth was 101% with NCI-H23 lung; 91.4% in the experiment with NCI-H226 lung; 101% with NCI-H322M lung; 96.5% with HOP-62 NSCLC; 109% in the experiment on NCI-H460 lung; 91.7% in the experiment with HOP-92 NSCLC. Further, the growth was 102% in the experiment with NCI-H522 lung, 92.7% with A549/ATCC NSCLC, 106% in the experiment with 786-0 renal and 103% in the experiment on COLO 205 colon.

Take `NC1=Nc2cc(OCCCN3Cc4ccccc4C3)c(OCC3CC3)cc2C12CCCC2`: the growth is 77.2% in the experiment on NCI-H23 lung; 80.7% in the experiment on NCI-H226 lung; 91.6% in the experiment on NCI-H322M lung; 77% with HOP-62 NSCLC; 69.8% in the experiment with NCI-H460 lung; 40.7% with HOP-92 NSCLC. For the same compound, the growth was 39.7% with NCI-H522 lung, 64.4% with A549/ATCC NSCLC, 55.6% with 786-0 renal and -62.5% (active) in the experiment on COLO 205 colon.

Regarding `COc1cc2cc(NCc3ccc(Cl)cc3)nc(C)c2cc1OC`, the growth was 23.7% in the experiment with NCI-H23 lung; 35.5% in the experiment on NCI-H226 lung; 44.6% with NCI-H322M lung; 56.5% with HOP-62 NSCLC; 22.6% in the experiment with NCI-H460 lung; 36.3% in the experiment on HOP-92 NSCLC. Further, the growth with NCI-H522 lung was 45.7%; with A549/ATCC NSCLC it was 39.8%; in the experiment on 786-0 renal, 28.2%; in the experiment with COLO 205 colon, 26.5%.

For `C/C(=C(/c1ccc(Cl)cc1)c1ccc(OCCN2CCCCC2)cc1)c1ccccc1`, the growth was 76.3% in the experiment with NCI-H23 lung; 98.7% with NCI-H226 lung; 91.4% in the experiment on NCI-H322M lung; 68.8% in the experiment on HOP-62 NSCLC; 74.4% in the experiment on NCI-H460 lung; 83.6% in the experiment with HOP-92 NSCLC. The growth was 81.4% in the experiment with NCI-H522 lung, 57.2% in the experiment with A549/ATCC NSCLC, 75.6% in the experiment on 786-0 renal and 11.8% in the experiment with COLO 205 colon.

Turning to `Cc1cnc(NC(=O)Nc2cc(Br)c(C)cc2OC[C@@H]2CNCCO2)cn1`, the growth was 15% with NCI-H23 lung; 51.2% in the experiment on NCI-H226 lung; 34.3% in the experiment with NCI-H322M lung; 12.5% in the experiment with HOP-62 NSCLC; 4.27% (active) in the experiment on NCI-H460 lung; 35% with HOP-92 NSCLC. The growth is -16.4% (active) in the experiment with NCI-H522 lung, 17.5% in the experiment with A549/ATCC NSCLC, 2.83% (active) in the experiment with 786-0 renal and 3.34% (active) with COLO 205 colon.

As to `NS(=O)(=O)c1ccc(CCN2C(=O)/C(=C\c3ccc(Cl)cc3)C=C2c2ccc3ccccc3c2)cc1`, the growth in the experiment on NCI-H23 lung was 95.4%; in the experiment on NCI-H226 lung, 80.8%; in the experiment on NCI-H322M lung, 92.4%; in the experiment with HOP-62 NSCLC it was 72%; in the experiment on NCI-H460 lung it was 102%; in the experiment on HOP-92 NSCLC, 94%. Also, the growth with NCI-H522 lung is 60.9%; with A549/ATCC NSCLC, 62%; in the experiment on 786-0 renal, 93.4%; with COLO 205 colon, 100%.

Consider `C=CC(=O)Nc1cccc(Oc2nc(Nc3ccc(N4CCN(C)CC4)cc3)nc3ccsc23)c1`, for which the growth in the experiment with NCI-H23 lung was 32.2%; in the experiment with NCI-H226 lung it was -2.55% (active); in the experiment on NCI-H322M lung, 4.69% (active); in the experiment on HOP-62 NSCLC, -62% (active); in the experiment with NCI-H460 lung, -59.8% (active); with HOP-92 NSCLC, -70.8% (active). Moreover, the growth in the experiment on NCI-H522 lung is -77.1% (active); in the experiment on A549/ATCC NSCLC, -74.1% (active); with 786-0 renal it was -84% (active); in the experiment with COLO 205 colon it was -83.3% (active).

As to `O=C1CCC(=O)CC1`, the growth in the experiment on NCI-H23 lung is 103%; in the experiment on NCI-H226 lung, 101%; in the experiment with NCI-H322M lung, 110%; with HOP-62 NSCLC, 102%; in the experiment with NCI-H460 lung, 104%; in the experiment on HOP-92 NSCLC it was 87.4%. Also, the growth in the experiment with NCI-H522 lung is 91.2%; in the experiment on A549/ATCC NSCLC it was 91.4%; with 786-0 renal it was 104%; in the experiment with COLO 205 colon it was 115%.

Turning to `N#Cc1c(C(F)(F)F)cc(Nc2ccc3nc(NCCN4CCCC4)oc3c2)n2c1nc1ccccc12`, the growth was 81% in the experiment with NCI-H23 lung; 82.8% with NCI-H226 lung; 87.4% in the experiment with NCI-H322M lung; 75% in the experiment on HOP-62 NSCLC; 99.4% in the experiment with NCI-H460 lung; 51.2% with HOP-92 NSCLC. In addition, the growth with NCI-H522 lung was 58.2%; in the experiment with A549/ATCC NSCLC, 56.7%; in the experiment with 786-0 renal it was 26.1%; in the experiment with COLO 205 colon, 38.7%.

For the compound `O=C(Cc1ccc(/C=C/C(=O)c2ncc[nH]2)cc1)Nc1ccc(S(F)(F)(F)(F)F)cc1`, the growth with NCI-H23 lung was 68.5%; in the experiment on NCI-H226 lung, 93.7%; in the experiment with NCI-H322M lung it was 95%; in the experiment with HOP-62 NSCLC, 93.8%; in the experiment on NCI-H460 lung, 98.2%; in the experiment with HOP-92 NSCLC it was 97%. In addition, the growth in the experiment with NCI-H522 lung was 65.8%; in the experiment on A549/ATCC NSCLC, 76.7%; with 786-0 renal, 88.5%; in the experiment with COLO 205 colon, 82.7%.

The values are drawn from PubChem BioAssay (NCI).
